# Screening results from PubChem.
# The list is not random: actives were taken first. Their share in the collection is about 1.2%.
# KinaseGlo FLuc: Counterscreen for Luciferase (Kinase-Glo TM) Inhibition; Luciferin 4-monooxygenase (Photuris pensylvanica), Q27757; Kinase-Glo luciferase, ATP luminescence, 8 min; Potency, µM (highest dose often 38.3 µM), hits mostly inhibitors; hit rate 0.28% among 200,000; active = well fitted inhibition curve with a large enough effect; inconclusive = small, poorly fitted or top-dose-only effect; also: nearly all actives have a fitted effect of over 60% in size
#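 Substrate mix (final 50 mM imidazole pH 7.2, 50 mM KCl, 7 mM MgCl2, 10 uM ATP, 0.01% Tween 20, 0.05% BSA) plus pin-tool compound, then Kinase-Glo detection mix; 8 min ambient, luminescence read.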
# KCNH2 3.1 block: qHTS for Inhibitors of KCHN2 3.1: Mutant qHTS; U2OS KCNH2 3.1, thallium flux FluxOr; active compounds read low; activity change, % (tested at about 1.8 µM); hit rate 0.95% among 340,000; AID 720553, 2013;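 active = maximum activity change below -70%; inconclusive = maximum activity change from -70% to -50%; inactive = maximum activity change above -50%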;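 also: thallium influx rate constant from kinetic fluorescence after stimulation buffer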
#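 Normalized rate constant (relative to positive and negative DMSO controls) derived from a 2 min kinetic fluorescence read after stimulation; U2OS cells expressing the 3.1 isoform via virus at 1.77 x 10^8 /mL.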
# KCNH2 WT inh: qHTS for Inhibitors of KCHN2 3.1: Wildtype qHTS; Voltage-gated inwardly rectifying potassium channel KCNH2 (Homo sapiens), Q12809; activity change, % at 1.84 µM; AID 720551, 2013; U2OS, BacMam KCNH2, thallium flux FluxOr; active compounds read low; hit rate 0.37% among 340,000;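 active = maximum activity change below -70%; inconclusive = maximum activity change between -70% and -50%; inactive = maximum activity change above -50%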
# Target sequence (Q12809 whole entry, looked up): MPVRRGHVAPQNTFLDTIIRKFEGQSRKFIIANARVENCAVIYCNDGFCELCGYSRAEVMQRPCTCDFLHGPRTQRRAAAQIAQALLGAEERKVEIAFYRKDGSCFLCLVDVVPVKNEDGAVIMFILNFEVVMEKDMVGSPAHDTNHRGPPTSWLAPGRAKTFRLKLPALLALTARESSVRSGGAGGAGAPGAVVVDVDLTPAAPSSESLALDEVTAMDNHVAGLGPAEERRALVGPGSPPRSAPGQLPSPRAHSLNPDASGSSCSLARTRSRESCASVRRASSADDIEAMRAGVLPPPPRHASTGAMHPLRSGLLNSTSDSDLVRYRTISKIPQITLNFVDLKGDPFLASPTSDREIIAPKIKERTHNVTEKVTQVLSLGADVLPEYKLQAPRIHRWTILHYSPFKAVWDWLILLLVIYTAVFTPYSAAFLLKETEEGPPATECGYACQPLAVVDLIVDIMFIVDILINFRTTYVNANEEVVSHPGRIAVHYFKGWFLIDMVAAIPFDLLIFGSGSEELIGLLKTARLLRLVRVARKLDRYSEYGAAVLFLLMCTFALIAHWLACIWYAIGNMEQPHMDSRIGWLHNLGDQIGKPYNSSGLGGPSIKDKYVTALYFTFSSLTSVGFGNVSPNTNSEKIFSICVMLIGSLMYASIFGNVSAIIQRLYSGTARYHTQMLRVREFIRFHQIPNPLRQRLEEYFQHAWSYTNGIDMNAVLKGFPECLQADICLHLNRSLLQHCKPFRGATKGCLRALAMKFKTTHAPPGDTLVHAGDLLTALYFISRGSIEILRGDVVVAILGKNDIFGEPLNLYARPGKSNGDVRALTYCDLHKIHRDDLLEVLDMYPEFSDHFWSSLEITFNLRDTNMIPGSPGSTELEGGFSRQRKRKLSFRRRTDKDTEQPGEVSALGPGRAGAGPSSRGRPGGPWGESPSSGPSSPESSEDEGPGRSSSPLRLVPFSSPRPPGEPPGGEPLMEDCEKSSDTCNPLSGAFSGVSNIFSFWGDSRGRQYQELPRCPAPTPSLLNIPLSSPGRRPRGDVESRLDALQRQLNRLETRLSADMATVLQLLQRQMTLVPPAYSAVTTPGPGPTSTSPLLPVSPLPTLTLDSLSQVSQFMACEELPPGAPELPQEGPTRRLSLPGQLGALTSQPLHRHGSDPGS
#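 U2OS cells were transduced with wild-type KCNH2 virus (2.03 x 10^8 / mL) for 4 h at room temperature, then cultured overnight at 37 C. Thallium flux was read with FluxOr dye. Rate constants were normalized to DMSO controls.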
# Hits are given with their value; n = inactive; u = inconclusive; x = no result given; [ ] = another dose, or the depositor's remark.
SMILES,KinaseGlo FLuc,KCNH2 3.1 block,KCNH2 WT inh
O=C(Nc1ccc(F)cc1)c1sc2cc(C(F)(F)F)cnc2c1-c1cccs1,n,n,n
Cc1ccc([C@H]2C[C@@H](n3cc(COC(=O)c4ccccc4)nn3)[C@H](O)CN2C(=O)c2cccs2)cc1,x,n,n
O=C(c1ccco1)N1CCN(c2ccc([N+](=O)[O-])cc2Cl)CC1,x,n,n
S=c1[nH]nc(-c2ccccc2)n1/N=C/c1cccc(Br)c1,x,-92.9,n
Nc1cc(C2CCCC2)nn1-c1ccccc1,13µM,n,n
C=CCn1c(SCC(=O)N(C(C)CC)C2CCS(=O)(=O)C2)nc2ccccc2c1=O (configuration not stated),x,-88,n
Cc1ccc([C@H]2N[C@]3(CCCN(Cc4cccn4C)C3=O)[C@H]3C(=O)N(Cc4ccccc4)C(=O)[C@@H]23)cc1,x,n,-71
O=[N+]([O-])c1ccc(COc2ncnc3ccccc23)cc1,n,-192.3,-162.8
COc1ccc2nc3n(c(=O)c2c1)-c1ncccc1C(=O)NC3C (configuration not stated),x,n,n
Cc1cc(/C=C(\C#N)C(=O)NCCc2c[nH]c3ccccc23)c(C)n1C,n,n,n
COc1ccc(CNCCC(c2ccccc2)C2CCOC(C)(C)C2)cc1 (configuration not stated),n,n,n
O=C(CCN1CCCO1)N1CCCC(Nc2cccc(F)c2)C1 (configuration not stated),x,n,n
CCC(C)N(C(=O)CSc1nc(C)nc2ccccc12)C1CCS(=O)(=O)C1 (configuration not stated),x,n,n
Fc1ccc(NC(=S)NCc2ccc3c(c2)OCO3)cc1,n,-71,n
COc1ccc(NC(=O)CN2CCC(C(=O)c3ccc(F)cc3)CC2)c(OC)c1,x,n,n
COc1ccc(C[C@H]2CN3C(=NC[C@@H]3C(C)C)N2CCNC(=O)CCC2CCCCC2)cc1,x,n,n
CCC(C)CCCCCCCCCCC(=O)O (configuration not stated),x,n,n
O=C(CN1CCCC1)Nc1ccc(F)cc1,n,n,n
CCCn1c(N2CCN(C(=O)/C=C/C(=O)O)CC2)nc2ccccc21,x,n,n
Cn1c(=O)c(NCCO)c2c3c(cccc31)C(=O)c1ccccc1-2,n,n,n
CC1CC(C)(C)NCc2ccccc21 (configuration not stated),x,-89,n
CC(C)CCC(CCNCc1ccccn1)c1ccc(Cl)cc1 (configuration not stated),x,-91,n
CCCCCCn1cc(C(=O)OCC)c(=O)c2cc(F)c(F)cc21,x,n,n
O=C(Nc1c(C(=O)N2CCOCC2)oc2ccccc12)c1cccc([N+](=O)[O-])c1,x,n,n
NC(=O)c1ccccc1NC(=O)CN1CCN(Cc2ccccc2)CC1,x,-77,n
SMILES,KinaseGlo FLuc,KCNH2 3.1 block,KCNH2 WT inh
COc1ccc(C2CC(=O)c3c(O)cc(O)cc3O2)c(CC=C(C)C)c1OC (configuration not stated),x,n,n
COc1ccc2cc(C3CC(c4ccco4)=NN3S(C)(=O)=O)c(Cl)nc2c1 (configuration not stated),x,n,n
CN(C(=O)COc1ccc(Cl)cc1Cl)C1(C)CCS(=O)(=O)C1 (configuration not stated),x,n,n
O=C(NCCCN1CCOCC1)c1onc(CSc2ccccc2)c1C(=O)NCCCN1CCOCC1,x,n,n
S=C(NCc1ccc(Cl)cc1)NCc1ccccn1,n,n,n
COc1ccc(C)cc1N(C(=O)COc1ccccc1)c1nc2ccccc2s1,n,-74.0,u
Cc1ccc(C(=O)NC(=S)N2CCCCCC2)cc1,x,n,n
CCc1ccc(N2CCN(CCNC(=O)Nc3ccc(OC)cc3)CC2)cc1,x,-94,n
CCN1CCN(S(=O)(=O)c2c(C)cc(C)cc2C)CC1,x,n,n
N#C/C(=C/c1ccc(Br)s1)C(=O)NCCc1c[nH]c2ccccc12,n,n,-74
Cc1ccccc1CNC(=O)C(=O)NCCC1CCCCN1S(=O)(=O)c1cccs1 (configuration not stated),x,-166.3,-144.3
CSc1ccc(C(=O)N2CCC(CCC(=O)NCc3ccc(F)cc3)CC2)cc1,x,n,n
Cc1ccc(C2c3[nH]c4ccccc4c3C[C@H]3C(=O)N(c4ccccc4C(=O)NCCCN4CCOCC4)C(=O)N23)cc1 (some centres not stated),x,n,n
CC(=O)c1cccc(NC(=O)C(C)OC(=O)c2cc(=O)[nH]c3ccccc23)c1 (configuration not stated),x,n,n
CC(C)Cn1cnc2c(c(-c3ccccc3)c(-c3ccccc3)n2Cc2ccco2)c1=N,n,-101,-74
CC(C)(c1ccccc1)c1ccc(OCC(O)CN2CCCC2)cc1 (configuration not stated),x,n,n
CC(=O)Nc1ccc(N(C(=O)CNC(=O)c2ccco2)C(C(=O)NC2CCCC2)c2ccco2)cc1 (configuration not stated),x,n,n
CC(=O)Oc1ccc(-c2ccc(C(=O)Nc3cccc(S(=O)(=O)N4CCOCC4)c3)cc2)cc1,n,n,n
O=C(COC(=O)c1ccc(O)cc1)NCC1COc2ccccc2O1 (configuration not stated),x,n,n
CC(/C=N/NC(=O)c1ccc(CN2c3cccc4cccc(c34)S2(=O)=O)cc1)c1ccccc1 (configuration not stated),x,-84.1,n
COc1ccc(N2CC(C(=O)N[C@@H](CC(C)C)C(=O)NC3CCCCC3)CC2=O)cc1 (some centres not stated),x,n,n
COc1cccc(SCc2noc(C(=O)NCCCN3CCOCC3)c2C(=O)NCCCN2CCOCC2)c1,x,-97.5,n
CCOc1ccc(OCCOC(=O)C2CCN(S(=O)(=O)c3ccc(C)c(C)c3)CC2)cc1,x,n,n
Cc1cc(C2=NNC(=NC3CC3)SC2)c(C)n1-c1ccccc1,u,n,n
COc1ccc(C2(c3ccc(OC)cc3)NC(=O)N(CC(=O)Nc3ccc(OC(F)F)cc3)C2=O)cc1,x,x,-83
SMILES,KinaseGlo FLuc,KCNH2 3.1 block,KCNH2 WT inh
CC(=NNC(=O)c1ccc(NS(=O)(=O)c2cccs2)cc1)c1ccc(OCC(N)=O)cc1,x,n,n
COc1cc(C(=O)N(CCN(C)C)CC2CCCN(Cc3ccccc3F)C2)ccc1C (configuration not stated),x,n,n
CCOC(=O)c1c(C)[nH]c(C(=O)OC(C)C(=O)NC2(C#N)CCCCC2)c1C (configuration not stated),x,n,n
O=C(c1noc2c1CSc1ccccc1-2)N1CCN(c2ccc(Cl)cc2)CC1,x,n,n
CN(C)C1C(=O)C(C(N)=O)=C(O)[C@@]2(O)C(=O)C3=C(O)c4c(O)ccc(Cl)c4[C@@H](O)C3C[C@@H]12 (some centres not stated),n,x,x
CCCNC(=O)CSc1nnc(C)s1,n,n,n
O=C(NC1=NCCS1)c1ccccc1OCc1ccccc1Cl,n,n,n
COc1cc(C(=O)N2CCCCC2)ccc1OCC(=O)Nc1ccc(F)cc1,x,n,n
CCc1c(C)nc(SCC(=O)N2CCN(c3ccccc3OC)CC2)[nH]c1=O,n,n,n
O=C(/C=C/c1cccc(Cl)c1Cl)OCC(=O)N1CCOCC1,x,n,n
